± gives the standard deviation of the averaged measurements. About 6,200 targets were measured; listed, in parts, are those with the largest changes and a random draw of the rest.
Compound: Nc1ncnc2c1ncn2[C@@H]1O[C@H](COP(=O)(O)OP(=O)(O)NP(=O)(O)O)[C@@H](O)[C@H]1O [adenylyl imidodiphosphate]
Experiment: NP40-soluble protein abundance relative to vehicle (solubility fold change) (ratio); higher = more soluble protein in presence of AMP-PNP
Outline: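 Jurkat crude lysate (Dounce-homogenised) was treated with eight concentrations from 0.1 to 10 mM for 10 min at room temperature, then 3 min at 37 °C. It was solubilised with 0.8% NP40 and benzonase (60 min, 4 °C) and ultracentrifuged, and the supernatant was TMT-labelled for LC-MS/MS. Intensities were vsn-normalised, and the value is the fold change against the NP40-processed vehicle per replicate, from three independent experiments.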

UniProt Q8TBC5, sequence (Q8TBC5 whole entry, one chain of several): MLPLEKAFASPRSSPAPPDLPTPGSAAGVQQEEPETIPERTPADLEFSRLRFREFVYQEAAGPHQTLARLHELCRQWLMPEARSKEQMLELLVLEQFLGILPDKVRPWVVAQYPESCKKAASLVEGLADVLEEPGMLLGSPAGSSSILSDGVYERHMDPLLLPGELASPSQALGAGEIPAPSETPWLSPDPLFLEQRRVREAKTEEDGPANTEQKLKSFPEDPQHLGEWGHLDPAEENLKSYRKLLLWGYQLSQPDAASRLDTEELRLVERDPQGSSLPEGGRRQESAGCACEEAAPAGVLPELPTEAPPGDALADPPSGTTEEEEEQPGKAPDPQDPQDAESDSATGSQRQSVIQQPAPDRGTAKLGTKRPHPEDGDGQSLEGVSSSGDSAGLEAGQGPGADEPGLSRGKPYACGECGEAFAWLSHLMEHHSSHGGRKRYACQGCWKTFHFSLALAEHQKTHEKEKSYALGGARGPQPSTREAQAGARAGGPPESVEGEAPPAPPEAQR
UniProt O43148, sequence (O43148 whole entry): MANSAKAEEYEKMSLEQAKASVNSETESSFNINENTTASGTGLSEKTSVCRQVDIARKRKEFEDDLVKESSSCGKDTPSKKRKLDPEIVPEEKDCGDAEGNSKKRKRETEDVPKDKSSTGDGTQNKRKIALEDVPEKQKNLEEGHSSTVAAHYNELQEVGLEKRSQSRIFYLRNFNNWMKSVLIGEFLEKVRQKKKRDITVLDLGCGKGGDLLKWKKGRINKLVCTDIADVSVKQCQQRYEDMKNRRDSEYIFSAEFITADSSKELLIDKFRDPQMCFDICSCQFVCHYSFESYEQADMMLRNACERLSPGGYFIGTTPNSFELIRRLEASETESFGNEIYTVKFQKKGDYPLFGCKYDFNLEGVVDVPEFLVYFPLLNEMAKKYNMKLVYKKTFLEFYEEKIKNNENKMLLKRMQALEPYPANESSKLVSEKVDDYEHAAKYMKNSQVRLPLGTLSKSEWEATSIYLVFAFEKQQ
UniProt Q96MF7, sequence (Q96MF7 whole entry, one chain of several): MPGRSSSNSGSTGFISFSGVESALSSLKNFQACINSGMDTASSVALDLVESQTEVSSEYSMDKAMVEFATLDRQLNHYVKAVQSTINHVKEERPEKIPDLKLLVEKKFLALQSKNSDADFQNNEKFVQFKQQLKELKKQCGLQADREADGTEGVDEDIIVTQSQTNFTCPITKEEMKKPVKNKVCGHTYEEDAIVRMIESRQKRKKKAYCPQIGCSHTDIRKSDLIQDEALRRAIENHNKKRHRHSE
UniProt I3L1I5, sequence (I3L1I5 whole entry, looked up, one chain of several): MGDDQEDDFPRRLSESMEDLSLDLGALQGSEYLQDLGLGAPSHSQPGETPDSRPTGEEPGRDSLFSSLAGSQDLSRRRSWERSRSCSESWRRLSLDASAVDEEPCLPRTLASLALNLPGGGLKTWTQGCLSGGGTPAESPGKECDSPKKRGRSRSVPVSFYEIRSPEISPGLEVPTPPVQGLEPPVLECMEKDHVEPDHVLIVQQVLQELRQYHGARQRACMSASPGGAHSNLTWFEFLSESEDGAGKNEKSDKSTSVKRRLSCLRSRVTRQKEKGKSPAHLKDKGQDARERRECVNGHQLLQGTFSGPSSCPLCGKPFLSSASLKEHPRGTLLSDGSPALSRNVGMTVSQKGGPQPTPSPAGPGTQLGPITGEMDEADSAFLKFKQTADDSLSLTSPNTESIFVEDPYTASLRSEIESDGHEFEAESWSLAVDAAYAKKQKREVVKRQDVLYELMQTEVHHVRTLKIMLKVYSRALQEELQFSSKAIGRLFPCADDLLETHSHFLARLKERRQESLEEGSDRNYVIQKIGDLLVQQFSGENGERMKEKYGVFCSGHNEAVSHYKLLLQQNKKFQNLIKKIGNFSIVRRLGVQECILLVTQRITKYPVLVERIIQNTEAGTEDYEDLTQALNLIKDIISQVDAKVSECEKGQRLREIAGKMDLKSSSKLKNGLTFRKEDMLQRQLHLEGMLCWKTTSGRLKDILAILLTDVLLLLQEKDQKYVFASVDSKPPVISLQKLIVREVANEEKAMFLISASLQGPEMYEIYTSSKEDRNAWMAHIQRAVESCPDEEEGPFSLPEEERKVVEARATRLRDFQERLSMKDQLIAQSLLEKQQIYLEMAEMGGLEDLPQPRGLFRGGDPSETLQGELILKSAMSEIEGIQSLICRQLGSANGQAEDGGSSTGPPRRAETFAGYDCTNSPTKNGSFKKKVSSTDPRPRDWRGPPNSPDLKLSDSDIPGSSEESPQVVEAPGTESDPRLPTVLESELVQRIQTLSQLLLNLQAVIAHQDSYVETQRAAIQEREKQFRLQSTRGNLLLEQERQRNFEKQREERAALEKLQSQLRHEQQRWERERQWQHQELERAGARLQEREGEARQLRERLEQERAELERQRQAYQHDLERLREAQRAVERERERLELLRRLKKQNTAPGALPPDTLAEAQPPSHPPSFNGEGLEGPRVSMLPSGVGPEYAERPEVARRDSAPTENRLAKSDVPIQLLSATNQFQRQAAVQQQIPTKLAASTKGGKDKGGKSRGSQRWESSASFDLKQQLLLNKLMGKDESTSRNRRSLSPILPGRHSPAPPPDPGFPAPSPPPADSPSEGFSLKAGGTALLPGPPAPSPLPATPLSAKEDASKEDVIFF
UniProt O75037, sequence (O75037 whole entry): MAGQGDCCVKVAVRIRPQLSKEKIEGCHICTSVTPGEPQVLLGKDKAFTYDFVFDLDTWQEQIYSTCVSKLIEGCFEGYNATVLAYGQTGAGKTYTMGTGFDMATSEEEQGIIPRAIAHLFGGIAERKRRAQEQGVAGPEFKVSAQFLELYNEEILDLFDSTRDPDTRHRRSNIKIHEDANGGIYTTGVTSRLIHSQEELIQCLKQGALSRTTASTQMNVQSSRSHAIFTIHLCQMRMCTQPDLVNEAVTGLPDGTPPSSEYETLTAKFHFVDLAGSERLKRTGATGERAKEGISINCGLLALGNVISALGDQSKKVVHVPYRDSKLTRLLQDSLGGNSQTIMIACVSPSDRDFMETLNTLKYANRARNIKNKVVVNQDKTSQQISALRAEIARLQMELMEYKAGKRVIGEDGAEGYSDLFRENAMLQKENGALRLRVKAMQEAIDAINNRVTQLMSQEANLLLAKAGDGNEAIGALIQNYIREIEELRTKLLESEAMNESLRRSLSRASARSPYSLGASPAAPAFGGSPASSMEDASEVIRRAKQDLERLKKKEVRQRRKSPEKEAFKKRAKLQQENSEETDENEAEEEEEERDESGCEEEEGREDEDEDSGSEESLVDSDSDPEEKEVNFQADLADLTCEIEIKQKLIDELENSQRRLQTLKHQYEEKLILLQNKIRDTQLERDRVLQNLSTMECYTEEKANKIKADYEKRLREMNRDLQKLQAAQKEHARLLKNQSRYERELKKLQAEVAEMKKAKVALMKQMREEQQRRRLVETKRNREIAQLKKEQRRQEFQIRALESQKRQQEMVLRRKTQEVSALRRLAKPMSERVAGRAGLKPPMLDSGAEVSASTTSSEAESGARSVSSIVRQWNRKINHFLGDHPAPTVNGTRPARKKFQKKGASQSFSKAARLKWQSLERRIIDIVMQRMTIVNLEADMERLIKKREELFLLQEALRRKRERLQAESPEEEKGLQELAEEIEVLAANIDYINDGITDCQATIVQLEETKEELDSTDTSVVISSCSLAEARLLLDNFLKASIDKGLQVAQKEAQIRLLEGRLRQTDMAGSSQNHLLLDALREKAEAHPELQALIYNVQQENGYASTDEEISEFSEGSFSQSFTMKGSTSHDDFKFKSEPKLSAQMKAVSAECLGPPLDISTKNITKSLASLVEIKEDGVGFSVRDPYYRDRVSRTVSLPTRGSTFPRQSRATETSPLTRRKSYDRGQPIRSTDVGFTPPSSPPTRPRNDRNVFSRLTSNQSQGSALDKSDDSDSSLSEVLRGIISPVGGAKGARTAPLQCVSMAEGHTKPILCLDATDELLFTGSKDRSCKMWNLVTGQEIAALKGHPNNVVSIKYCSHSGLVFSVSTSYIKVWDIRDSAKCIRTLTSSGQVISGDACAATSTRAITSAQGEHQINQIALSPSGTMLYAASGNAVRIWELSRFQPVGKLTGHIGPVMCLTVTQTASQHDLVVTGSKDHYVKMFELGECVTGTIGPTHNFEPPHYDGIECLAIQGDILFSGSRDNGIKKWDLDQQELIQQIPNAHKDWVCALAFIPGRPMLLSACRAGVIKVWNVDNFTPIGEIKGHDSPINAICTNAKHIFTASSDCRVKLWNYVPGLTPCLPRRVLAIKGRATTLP
UniProt O75264, sequence (O75264 whole entry, one chain of several): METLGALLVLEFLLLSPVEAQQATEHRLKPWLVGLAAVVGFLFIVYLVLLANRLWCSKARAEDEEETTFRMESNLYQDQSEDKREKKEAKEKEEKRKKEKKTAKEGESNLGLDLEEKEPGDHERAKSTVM
UniProt P48444, sequence (P48444 whole entry, one chain of several): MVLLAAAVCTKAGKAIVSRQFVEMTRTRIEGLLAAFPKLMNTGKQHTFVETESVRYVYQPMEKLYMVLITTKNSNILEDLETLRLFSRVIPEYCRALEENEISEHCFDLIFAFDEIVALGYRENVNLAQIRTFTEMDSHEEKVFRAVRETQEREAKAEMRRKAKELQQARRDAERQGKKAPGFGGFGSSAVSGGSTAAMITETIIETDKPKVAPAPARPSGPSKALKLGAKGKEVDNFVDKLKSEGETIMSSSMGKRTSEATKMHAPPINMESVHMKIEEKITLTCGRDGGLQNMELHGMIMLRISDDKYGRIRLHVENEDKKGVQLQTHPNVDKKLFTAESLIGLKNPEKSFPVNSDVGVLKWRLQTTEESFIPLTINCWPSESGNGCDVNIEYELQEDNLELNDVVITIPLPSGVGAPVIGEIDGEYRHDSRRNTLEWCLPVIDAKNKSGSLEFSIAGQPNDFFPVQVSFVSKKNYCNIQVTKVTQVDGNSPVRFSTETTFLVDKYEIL
UniProt O96015, sequence (O96015 whole entry, one chain of several): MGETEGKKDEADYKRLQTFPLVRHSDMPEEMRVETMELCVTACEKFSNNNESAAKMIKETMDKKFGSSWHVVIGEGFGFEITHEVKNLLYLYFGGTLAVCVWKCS

Target	NP40-soluble protein abundance (concentration: 1mM)	NP40-soluble protein abundance (concentration: 2mM)	NP40-soluble protein abundance (concentration: 4mM)	NP40-soluble protein abundance (concentration: 6mM)	NP40-soluble protein abundance (concentration: 8mM)	NP40-soluble protein abundance (concentration: 10mM)
H0YKD8|P46779 (UniProt P46779)	1.05 ± 0.14	1.02 ± 0.09	1.01 ± 0.13	0.993 ± 0.071	0.919 ± 0.098	1.05 ± 0.16
UniProt O75037|O75037-2	1.03 ± 0.042	1.06 ± 0.018	1.04 ± 0.05	1.01 ± 0.04	1 ± 0.032	1.04 ± 0.052
B0YIW6|P48444 (UniProt P48444)	0.98 ± 0.015	0.931 ± 0.045	0.949 ± 0.01	0.9391 ± 0.0089	0.9554 ± 0.0037	0.921 ± 0.017
E5RFJ1|Q96MF7 (UniProt Q96MF7)	1.01 ± 0.028	1.03 ± 0.06	1.02 ± 0.035	0.957 ± 0.033	0.989 ± 0.022	0.9706 ± 0.0092
K7EKM7 (UniProt O75264)	1 ± 0.035	0.988 ± 0.015	1 ± 0.038	0.971 ± 0.032	0.9753 ± 0.0085	1.01 ± 0.014
UniProt O43148|O43148-2	0.996 ± 0.013	1.01 ± 0.011	0.992 ± 0.017	0.992 ± 0.027	0.985 ± 0.029	1 ± 0.033
K7EIU8|Q13485 (UniProt Q13485)	0.986 ± 0.065	0.936 ± 0.062	0.99 ± 0.091	1.04 ± 0.084	1.08 ± 0.08	1.03 ± 0.093
A0A0A6YYC8|I3L1I5 (UniProt I3L1I5)	1.01 ± 0.027	1.02 ± 0.04	1.02 ± 0.012	1.01 ± 0.023	1 ± 0.02	1.009 ± 0.0072
A0A0C4DG78|M0R3C6|Q8TBC5|Q8TBC5-2|Q8TBC5-3|Q8TBC5-4 (UniProt Q8TBC5)	1 ± 0.012	1.02 ± 0.03	0.984 ± 0.028	1.016 ± 0.003	1.002 ± 0.0089	1.02 ± 0.011
H0YLE6|Q9NWH9 (UniProt Q9NWH9)	1.05 ± 0.044	1.11 ± 0.083	1.08 ± 0.039	1.12 ± 0.092	1.11 ± 0.094	1.17 ± 0.094
B0QXZ5|O96015 (UniProt O96015)	1 ± 0.02	1.01 ± 0.047	0.983 ± 0.018	0.998 ± 0.021	0.996 ± 0.019	0.9826 ± 0.0082
A0A0A6YYH1|H0YLI7|P59780|Q7Z6K5-2 (UniProt Q7Z6K5+P59780+H0YLI7)	1 ± 0.04	1.01 ± 0.011	0.9742 ± 0.0072	0.974 ± 0.028	0.965 ± 0.032	0.968 ± 0.017

Reference: the supplement of paper PMC6411743
